# Assay results taken from PubChem BioAssay AID651956 (Broad Institute, 2012).
# Measured potencies and affinities stand elsewhere. Results filed as inconclusive are left out. Active and inactive are the calls of the source.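 Rule for the calls: active = in every test run, a fitted half-maximal concentration for signal decrease at or below twice the highest tested concentration; inconclusive = runs disagree, flat 30 to 70% decrease, or poor fit; inactive = the rest.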
# Assay: activation of miR-122 Renilla sensor silencing – cell-based, Huh7 psiCHECK-miR122, Renilla luciferase, cherry-picked, dose response (AID 651956);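 note: Renilla luciferase from a miR-122 sensor reporter so lower signal means miR-122 activation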
# Settings: Huh7 psiCHECK-miR122 Renilla luciferase reporter, 48 h; series mostly up to 35 µM
row,Structure (SMILES),outcome
1,Cc1cc(C(=O)Nc2ccc3c(c2)C(=O)N(C)[C@@H]2CC[C@@H](CC(=O)N[C@H](C)c4ccccc4)O[C@H]2CO3)no1,inactive
2,CC(C)NC(=O)N1[C@H](CO)[C@@H](c2ccccc2)[C@@H]1CN(C)C(=O)c1cccnc1,inactive
3,COc1ccc(CNC(=O)C[C@H]2CC[C@H]3[C@H](COc4ccc(NC(=O)C(C)C)cc4C(=O)N3C)O2)cc1,inactive
4,CCC(=O)N1[C@H](CO)[C@@H](c2ccccc2)[C@H]1CN(C(C)C)S(C)(=O)=O,inactive
5,C[C@H](CO)N1C[C@H](C)[C@@H](CN(C)CC2CCCCC2)OCCCC[C@H](C)Oc2ccc(NC(=O)Nc3cccc4ccccc34)cc2C1=O,inactive
6,O=C(C1CC1)N1C[C@H]2[C@@H](c3ccccc31)[C@H](CO)N2C(=O)c1ccccc1F,inactive
7,Cc1ccc(NCC(=O)c2ccccc2)cc1Cl,inactive
8,CC(=O)Nc1ccc2c(c1)C(=O)N(C)[C@H]1CC[C@H](CC(=O)Nc3ccccc3Cl)O[C@@H]1CO2,inactive
9,COc1cccc(-c2nn(-c3ccccc3)cc2CO)c1,inactive
10,COCC(=O)NC[C@H]1N[C@H](CO)[C@H]1c1ccc(C2=CCCC2)cc1,inactive
11,CCOC(=O)CSc1nnnn1-c1cccc2ccccc12,inactive
12,CN1C(=O)c2cc(NC(=O)Cc3ccccc3)ccc2OC[C@H]2O[C@H](CC(=O)O)CC[C@H]21,inactive
13,CN(C(=O)C12CC3CC(CC(C3)C1)C2)C1CCS(=O)(=O)C1 (centres undefined),inactive
14,CN1C(=O)c2cc(NC(=O)c3cccc(C(F)(F)F)c3)ccc2OC[C@@H]2O[C@@H](CC(=O)NCCN3CCCC3)CC[C@@H]21,inactive
